According to PMC12136788:
Positions count from the first letter of the chain named. Over roughly 24,000 sequences, “enrichment r” has its median near 0.99; the highest 2% begin near 3.7. Many of the other results were omitted from the sample, so the highest values are more common in it than they were.

T1: UNK ZnF1-3 (human, UniProt Q9C0B0 31-174)
T1 sequence: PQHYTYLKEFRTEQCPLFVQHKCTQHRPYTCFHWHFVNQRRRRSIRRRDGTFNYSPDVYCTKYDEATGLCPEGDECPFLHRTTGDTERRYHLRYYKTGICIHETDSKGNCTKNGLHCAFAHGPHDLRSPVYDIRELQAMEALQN

B1: chr5:145543945:145543946:-_ENSG00000133706_ENST00000545646|hu_hu|hu_hu_hu_mus_True|1_108 (ssRNA)
RNA: GGGAGUUCUACAGUCCGACGAUCCUGAAUAGCCAGUGGUGGGAAAUAAUCAAGCCAGUGCUCUGCUUCAGAAAACUUCACUAUGUCGUCAUCAGAGAGCCCAAGGGAUUUCAUAAUGUCCCACUGGUACUUAGAAGAUCCAGCCAACAGAGGAUUGAGCAUCA
B2: chr14:62194323:62194324:+_ENSG00000100644_ENST00000337138|hu_mus|motif|central (ssRNA)
RNA: GGGAGUUCUACAGUCCGACGAUCUCUUUCAUCACAGUAAGAAAAUUUCAUAUCGAGGCUGUGUCGACUGAGAAAUGUCUUGCGGUCGGAAGGAAUUUCAAUAUUUGACGGAUGAGGAAUGGGUUCACAAAUCAGCACCAAGCACAACAGAGGAUUGAGCAUCA
B3: chrX:15845472:15845473:-_ENSG00000182287_ENST00000329235|hu_mus|motif|central (ssRNA)
RNA: GGGAGUUCUACAGUCCGACGAUCCCACAAGAAGUCAUCAGCAAGGGAGGACAGUUAUGUCAGUCCAAUUUCUUCAAGAACACGGCGUGGGGUUUCAGCUUCUUUUGCAUCCUCCUGCAGGAGAUCGGCCUGCUCAAUUGCUUUCAACAGAGGAUUGAGCAUCA
B4: chr17:8508246:8508247:-_ENSG00000133026_ENST00000269243|hu_hu|motif|central (ssRNA)
RNA: GGGAGUUCUACAGUCCGACGAUCGUACAUUUCAAUAAUAUUCUCAGAGUAAAUUGGAAGAUUCUUGUAAGGGUUUAUAACGGCACAGAAGAGUCCAGAAUAAGUAUAGAUUAGUCCUGAAUAGUAGCGAUCCUUCAGAUUAUGCAACAGAGGAUUGAGCAUCA
B5: 75584029_75587226_729_CDS_ENSG00000119638_ENST00000238616|human|control|control (ssRNA)
RNA: GGGAGUUCUACAGUCCGACGAUCCGUCUCAGCCAUGGAAUACUCAGAAUUAAGUUUCUUUGCUAGGCCAUAAUCUCCAAGUUUUAUCAGGUUUGCCUUGGUCAGAAAAAUAUUUAAUGUCUUUAUAUCUCUAUGAAGGAUUCCCAACAGAGGAUUGAGCAUCA
B6: chr5:56168760:56168761:+_ENSG00000095015_ENST00000399503|hu_hu|motif|central (ssRNA)
RNA: GGGAGUUCUACAGUCCGACGAUCUCUAGAAAAUAAGCAGCCAACGAGUUCCAUUCCAAACACCUGAAUCCAUGGCUCAGCGGAAUCUUUGUAAGCAGGAGGGAUUUGCUGAGUUCCAUAAUGAGUAAGGUUAAAAUUGCUCUCCAACAGAGGAUUGAGCAUCA
B7: chr18:86887116:86887117:+_ENSMUSG00000024647_ENSMUST00000068423|mus_mus|FALSE|FALSE (ssRNA)
RNA: GGGAGUUCUACAGUCCGACGAUCCGCGUCAGCUCCGCCAUUGUUAAGGGAUUCAUGAGCAAUGAGCAAUGCCAGGUUACUAAGGGAUCCCAGAGAAUAAAUUAAAAAAAAAAAAAAAUGAAAUCCACGUUGCAAGUUUGAAGCCAACAGAGGAUUGAGCAUCA
B8: chr17:39847130:39847131:+_ENSG00000173812_ENST00000469257|hu_mus|motif|central (ssRNA)
RNA: GGGAGUUCUACAGUCCGACGAUCAUUACAUUAUACAAGCUGUGAGGUUUUUAAACUUGUGACAAGGGACAGAAGGGAAAUUCGGCUCAUUGCAAGGAAAUCCUCACUUAAGCUUCAGAGAGCCACAAGCACUUAAAACCCAUGCAACAGAGGAUUGAGCAUCA
B9: chr19:7360422:7360423:-_ENSMUSG00000024969_ENSMUST00000032557|mus_mus|FALSE|FALSE (ssRNA)
RNA: GGGAGUUCUACAGUCCGACGAUCAUAAGGAGGACUGCCACAGAAAGUAUCCAGCUUGUUCCCAAAGGUGAAUUCGUUGCUAAAGCCAAAGUCUGCAAUCUUGAUGUUCAUAUCAGCAUCCAGGAGCAGGUUUUCUGCCUUUAGCAACAGAGGAUUGAGCAUCA
B10: chr18:86887116:86887117:+_ENSMUSG00000024647_ENSMUST00000068423|mus_mus|motif|central (ssRNA)
RNA: B7 RNA with U80G, A81G
B11: 9136497_9143069_760_3pUTR_ENSMUSG00000033499_ENSMUST00000091829|mouse|control|control (ssRNA)
RNA: GGGAGUUCUACAGUCCGACGAUCCAGAAUUCCAAUGUUUUUUUAAGUACUUCCCGAGGGUCUUCCUGGCUUUCUGGUUGAGACUCAUUUCCUCCCGUAUCGUUGUUCUCAGGCAGAGGUUCAUAUUCUGAAUGGUCCAGAGCCCAACAGAGGAUUGAGCAUCA
B12: 40924096_40924216_925_3pUTR_ENSMUSG00000028423_ENSMUST00000098143|mouse|control|control (ssRNA)
RNA: GGGAGUUCUACAGUCCGACGAUCUCGUUGGUCUUUCUCUAAGAUUAUCCUUUGGAAUGGGGGACAUGUUGGUUUUGGGCCCUGCAUUUAUAUGCCGCUGACUCUCCUGUUUUGGUGGGUUCCUGCCUGGCCGUGGUCUGGCCCCAACAGAGGAUUGAGCAUCA
B13: chr14:89307221:89307222:+_ENSG00000165533_ENST00000346301|hu_mus|hu_hu_hu_mus_False|98_98 (ssRNA)
RNA: GGGAGUUCUACAGUCCGACGAUCUCCUGUUUGGUUAGUUCCAGGGAGCUUCAAAGAUGUGCCAGGGCGUGGGACCUGAGCAAUAGCAUUUUCAUCCAGGAUCAUUUCAGCAAUUCCUUCCUGGUCCACAUCAAUUUCAUCUAUCAACAGAGGAUUGAGCAUCA
B14: chr7:151048522:151048523:+_ENSG00000013374_ENST00000566856|hu_mus|motif|central (ssRNA)
RNA: GGGAGUUCUACAGUCCGACGAUCCUGUUUCUUAUUUAUUACGAUCUUGAUGUAAUUUUCUUGAAAUCCGAAAGUUUCAGCGGUUUGACACCUCAGGUCUCUACCAGUGACAUGCAAGCGGGUCUCCAACAAGCUUUUCUUAUCCAACAGAGGAUUGAGCAUCA
B15: chr2:160775391:160775392:-_ENSMUSG00000057133_ENSMUST00000039782|mus_hu|FALSE|FALSE (ssRNA)
RNA: GGGAGUUCUACAGUCCGACGAUCAAUGAGUCCAGGAGAUACUCCUGGGAUGAGAAAUGGGUUAAAAGCCACAGGACUACUAGUAGUUAUUGCAGGUUCAGACUGAUCAGAAAAUGGACCUGGACCAGGCUUGUCCUCAGCUAACAACAGAGGAUUGAGCAUCA
B16: chr18:33597908:33597909:-_ENSMUSG00000042834_ENSMUST00000171533|mus_mus|FALSE|FALSE (ssRNA)
RNA: GGGAGUUCUACAGUCCGACGAUCUACAUCAAAAGAGUACAUGGGUAAAAUAUAGAUAUACAGACAAUUGAUGAACAUAAACUACUAGGCUUGUUACAUCUAAAUGAAGAAAAAAAAAAACCGUGGGGGGGACUCUCAGCCUCUCAACAGAGGAUUGAGCAUCA
B17: chr2:160775391:160775392:-_ENSMUSG00000057133_ENSMUST00000039782|mus_hu|motif|central (ssRNA)
RNA: B15 RNA with U77G, A78G, U80G, A81G
B18: chr1:38489269:38489270:+_ENSG00000183520_ENST00000537711|hu_hu|FALSE|FALSE (ssRNA)
RNA: GGGAGUUCUACAGUCCGACGAUCUUUGAAGUUACUAGAAAACGACAACAGAUUUUUGAUACAGAAUGACAAGGCUUAUCUAUAACACGUCAACGUUUUCGACGACUCUGAAAUUUAUAAAUAGCUGGGGAGUUCACCGUUUCUCAACAGAGGAUUGAGCAUCA
B19: chr18:33597908:33597909:-_ENSMUSG00000042834_ENSMUST00000171533|mus_mus|motif|central (ssRNA)
RNA: B16 RNA with U82G, A83G, U85G, A86G
B20: chr2:29001751:29001752:+_ENSG00000213639_ENST00000296122|perfect_dup|motif|central (ssRNA)
RNA: GGGAGUUCUACAGUCCGACGAUCAGCCAAUAGCAAACAAAUGGUUUCCAAAGACUGCUUUCCUCUGUCCACAUAAUCUCCGGAGAAAAGAUAGUUGGCUUCUGGUGGGAAACCUCCAUAUUCAAAUAAUCUCAGUAAAUCUGUCAACAGAGGAUUGAGCAUCA
B21: chr3:35977374:35977375:+_ENSMUSG00000027710_ENSMUST00000011492|mus_hu|motif|central (ssRNA)
RNA: GGGAGUUCUACAGUCCGACGAUCCACAGGUAUCUUGGUGUUUUCAAAAUGGACUUCACAAGUGUUGGAGCCCCGAAUGCCGGAUUUAUCUUCGGGUUUCCCAUUAGUGACUCCACCAAAGUCUCUUUCUACUAUGAAUGCUGUCAACAGAGGAUUGAGCAUCA
B22: chr2:24917620:24917621:+_ENSMUSG00000006476_ENSMUST00000102931|mus_mus|motif|central (ssRNA)
RNA: GGGAGUUCUACAGUCCGACGAUCAGUAAUGCUGCUUCCCUUCAAAUUGUUUCAGGGGUGUAAAAAAAUUGCACUUAUUUCGGUGAACCCCAUGGAGGGGAUCCCCAAUGCUGCUGCCUCCAGGCGAGGCAUGACAGGUCAAUGCAACAGAGGAUUGAGCAUCA

target: T1, UNK ZnF1-3; test: nsRBNS (natural sequence RNA bind-n-seq); RBNS binding buffer (assumed for nsRBNS): 25 mM Tris pH 7.5, 150 mM KCl, 3 mM MgCl2, 0.01% Triton X-100, 500 ug/ml BSA, 20 U/ml SUPERase-In, 4 C; UNK is unkempt and MSI1 is Musashi-1; names of the RNAs are library labels; protein concentration not given here; high values mean tight binding

Binder	binding signal [enrichment R]
B1	1.11
B2	1.84
B3	1.01
B4	1.92
B5	1.02
B6	1.25
B7	6.14
B8	1.49
B9	0.665
B10	8.87
B11	0.744
B12	0.527
B13	0.79
B14	0.692
B15	0.911
B16	7.83
B17	1.1
B18	1.2
B19	6.83
B20	1.36
B21	0.637
B22	1.02
